Assay outcomes deposited in PubChem by several laboratories.
This is a sample that favours compounds with a hit; in the whole collection about 1.1% have one here.
Insulin prom up: MIN6 insulin promoter up-regulation; 190,000 tested, 0.3% active; AID 1625; MIN6 insulin promoter-GFP reporter, high-content imaging; active compounds read high; z-score at 5 µM;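 active = z-score above 3 at 5 µM with at least 500 cells counted in the well; inconclusive = wells under 500 cells, flagged as cytotoxic or low count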
HSV replic up: HSV replication enhancement. HSV replication augmentation in cells, fold increase. 220,000 tested, 0.005% active. maximum fold increase; in the data active = maximum fold increase above about 1.5; inconclusive = no clear call, values can overlap the other calls; tested in PC3 cells
Efa HMGR inh: E. faecalis class II HMG-CoA reductase inhibition | purified E. faecalis HMGR, NADPH absorbance 340 nm kinetic | inhibition, % at 10 µM | 190,000 tested, 0.41% active;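 active = inhibition above a set limit, the median over all tested compounds plus 3 SD, cut at about 9.5% in these data; inconclusive = no clear call, values can overlap the other calls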;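 also: enzyme runs in reverse so mevalonate oxidation gives rising NADPH absorbance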
Insulin prom inh: TRM-6 insulin promoter activity inhibition | TRM-6 cells (human fetal islet line), insulin promoter-eGFP reporter, imaging; reporter expression induced with tamoxifen | inhibition, % at 2 µM | 130,000 tested, 0.9% active;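 active = inhibition above the mean plus 3 SD, with well images judged a real hit on visual review, cut at about 60% in these data, passing the limit was not always enough; inconclusive = inhibition over the cutoff but images rejected on review; inactive = inhibition not above the cutoff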
A number is an active result; . = inactive; ? = inconclusive; / = not tested or not shown.

SMILES	Insulin prom up	HSV replic up	Efa HMGR inh	Insulin prom inh
CCOC(=O)c1ccc2c(c1)[n+](CC)c(C)n2-c1ccccc1	.	.	.	/
CCOC(=O)C1C(=O)C=C(c2ccc(C)cc2)CC1c1ccccc1 (centres undefined)	.	.	.	/
CC(C)(C)C(=O)N1CCC[C@H]1C(O)(c1ccccc1)c1ccccc1	.	.	14	.
CCOc1ccc2nc(SCC(=O)NC(=O)C(C)C)sc2c1	.	.	.	100
Cc1ccnc(N2C(=O)c3cccc4c([N+](=O)[O-])ccc(c34)C2=O)c1	3.14	/	.	/
O=C(CCCSc1nnnn1-c1cccc2ccccc12)c1ccc(F)cc1	.	.	.	/
CCN(CC)S(=O)(=O)c1ccc(N2CCOCC2)c(NC(=O)c2cc(-c3ccccn3)nc3ccccc23)c1	.	.	12	.
CNC(=O)COC(=O)COc1ccc2c(C)cc(=O)oc2c1	.	.	.	/
CCCCCCCCCCC(=O)Nc1cccnc1	.	.	.	/
Cc1cc(NC(=O)c2ccc3c(c2)OCCO3)no1	.	.	.	.
Cc1cc(NC(=O)/C(C#N)=C/c2ccc(-c3cccc(C(F)(F)F)c3)o2)n(-c2ccccc2)n1	.	/	.	/
CCC(OC(=O)C1=Cc2ccccc2OC1)C(=O)NCc1ccco1 (centres undefined)	.	.	12	/
CCC(=O)Nc1ccc2c(c1)nc1n2CCSC1	.	.	.	/
O=[N+]([O-])c1cccc(/C=N/Nc2nc(N3CCCCC3)nc(N3CCCCC3)n2)c1	.	.	.	71.4
NC1=NC(c2ccccc2)=NC1(NC(=O)c1ccccc1)C(Cl)Cl (centres undefined)	.	.	/	/
CCOC(=O)c1sc(NC(=O)c2ccccc2F)c(C(N)=O)c1C	.	.	.	79
O=C(Nc1ccccc1)c1ccc(S(=O)(=O)N(CCO)CCO)cc1	.	.	.	77
CCC(C)(C)NC(=O)C(c1ccc(OC)cc1)N(CCOC)C(=O)CCC(=O)Nc1nccs1 (centres undefined)	.	.	10.3	/
CCOC(=O)c1sc(NC(=O)c2ccccc2C(=O)O)c(C(=O)OCC)c1C	.	.	/	/
CCn1cc(Cl)c(C(=O)N2N=C(c3ccc4ccccc4c3)CC2c2ccccc2O)n1 (centres undefined)	.	.	.	67
O=C(Nc1ccn(Cc2ccc(Cl)cc2)n1)c1ccc2c(c1)OCO2	.	.	.	77
CCOC(=O)N1CCN(C(=O)NC2CCCCC2)CC1	3.7	.	.	.
COc1ccc(CN2C(=O)CCC2(C)C(=O)NC2CCCC2)c(OC)c1 (centres undefined)	.	/	.	70.0
CCC(=O)Nc1nnc(C(C)(C)C)s1	.	.	.	.
CC1CCN(c2cc(N)c(Cl)cc2[N+](=O)[O-])CC1	.	.	16	.
SMILES	Insulin prom up	HSV replic up	Efa HMGR inh	Insulin prom inh
Cc1c(CN2CCc3c([nH]c4ccccc34)C2C2CCCCC2)cnn1C (centres undefined)	.	.	18.6	/
Cc1c(N2C(=O)c3cccc4cccc(c34)C2=O)c(=O)n(-c2ccccc2)n1C	.	.	.	69
CCCCN(CCCC)C(=O)C[n+]1cccc(/C=N/O)c1	.	.	.	70.6
O=C(CS(=O)(=O)Cc1ccccc1)NCc1ccco1	.	.	9.8	.
NNC(=O)c1ccc(CSc2nc3ccccc3[nH]2)cc1	.	.	.	/
Cc1ccc(C(=O)NN2C(=O)C3C4C=CC(C4)[C@@H]3C2=O)cc1 (some centres undefined)	.	.	/	/
COc1ccc(NC(=O)c2ccco2)cc1NC(=O)c1ccc(C)cc1	.	.	.	.
O=C(Cn1cnc2ccccc2c1=O)Nc1cccc(-c2nnc3n2CCCCC3)c1	/	.	.	.
Cc1ccc(S(=O)(=O)N2CCOCC2)cc1C(=O)Nc1ccc(S(=O)(=O)Nc2nccs2)cc1	.	.	.	/
CC(O)C(=O)N/N=C/c1ccccc1C(=O)O (centres undefined)	.	.	13.4	/
Cc1snc(S(=O)(=O)/C(C#N)=N\Nc2ccccc2)c1C#N	.	.	.	.
CC(Nc1nc(N2CCNCC2)nc2ccccc12)c1ccccc1 (centres undefined)	.	.	.	.
COc1cc(NC(=O)c2cccs2)c(C(=O)OCC(=O)NC(C)c2ccccc2)cc1OC (centres undefined)	.	.	.	70
O=C(O)c1ccc(Sc2nnnn2-c2ccccc2)c([N+](=O)[O-])c1	.	.	.	.
COc1ccc(NC(=O)COC(=O)C2CC3C=CC2C3)cc1 (centres undefined)	.	.	.	79
N#Cc1ccc2c(c1)nc1ccccn12	.	.	.	78.6
CC(C)(C)C(=O)n1nc(-c2ccccc2)oc1=O	.	.	.	/
CCN(CC)C(=O)CSc1ncccc1-c1nc2ccccc2[nH]1	.	.	.	/
COc1ccc(-c2c(N)n[nH]c2C)cc1OC	.	.	15	/
CC(=O)c1ccc(N2CCN(C(=O)c3ccc4c(Cl)c5c(nc4c3)CCCC5)CC2)cc1	.	.	.	/
CCC(C)/C(C)=N/NC(=O)c1ccc(CSc2nc3ccccc3s2)cc1 (centres undefined)	.	.	.	100
CC(=O)Nc1ccc(N2CCc3c(C)c(C#N)c4nc5ccccc5n4c32)cc1	3.8	.	.	.
Cc1cc(Nc2nn(C)c(N)c2C#N)ccc1F	6	.	.	/
COc1cc(C(O)P(=O)(OCCC(C)C)c2ccc(N(C)C)cc2)cc(OC)c1OC (centres undefined)	.	.	/	/
O=C(Nc1cccc(-c2cn3c(n2)SCC3)c1)c1ccc2c(c1)OCO2	.	.	.	.
SMILES	Insulin prom up	HSV replic up	Efa HMGR inh	Insulin prom inh
O=C1Nc2ccc(Br)cc2C12NNc1ccccc1O2 (centres undefined)	14	.	.	/
CC(=O)OCC1=C(C(=O)O)N2C(=O)C(NC(=O)C(C)Cn3nc(C)c(Cl)c3C)C2SC1 (centres undefined)	.	.	.	/
O=c1[nH]c(CNCc2cccnc2)nc2ccccc12	/	.	.	.
Cc1cc(=O)oc2cc(OCC(=O)OCC(=O)NC3CC3)ccc12	3.8	.	.	/
O=C(O)c1cccc(NS(=O)(=O)c2ccc(Cl)c(C(=O)O)c2)c1	.	.	.	/
CN(CCO)c1cc(NCCCN2CCC(Cc3ccccc3)CC2)c2nonc2c1[N+](=O)[O-]	.	.	14	.
Cc1ccc(N(CC(=O)NCc2ccc(F)cc2)S(=O)(=O)c2cccs2)cc1	/	.	.	.
COc1ccc(/C=N/NC(=O)c2c(C)nnn2-c2nonc2N)cc1OC	.	.	.	/
Cn1c(OCc2cccnc2)nc2c1c(=O)n(Cc1ccc(Cl)cc1)c(=O)n2C	/	.	/	.
CCn1ccnc1CN1CCc2c([nH]c3ccccc23)C1C1CCCCC1 (centres undefined)	.	.	.	.
COc1ccc(NCc2nnc(SCCN3CCCCC3)n2-c2ccc(C)cc2)cc1	.	.	17.4	/
Cc1cc(C)cc(-n2nc(C)cc2N)c1	/	.	.	72
CCNc1nc(NCC)nc(N(n2cnnc2)S(=O)(=O)c2ccc(C)cc2)n1	.	.	.	80.0
CCOC(=O)N1CCN(C(=O)CSc2ccc(-c3ccncc3)nn2)CC1	.	.	.	75
O=C(CCCN1C(=O)/C(=C\c2cccs2)SC1=S)Nc1ccccn1	.	.	14	/
Cc1ccc(C(=O)O/N=C2\CC3CCC2(C)C3(C)C)cc1 (centres undefined)	/	.	.	.
Cc1cc(C)c(C(=O)Nc2ccccc2)c(CC(C)(C)C(=O)O)c1	.	.	/	/
CCCCCOC(=O)C(C)Sc1n[nH]c(=O)[nH]c1=O (centres undefined)	.	.	.	/
O=C(NN=C1CCN(Cc2ccccc2)CC1)c1cccc(S(=O)(=O)Nc2ccccc2Cl)c1	3.03	.	.	.
C=CCn1c(SCc2csc(C)n2)nc2sc3c(c2c1=O)CCCC3	.	/	.	71.4
